Screening results deposited in PubChem by National Center for Advancing Translational Sciences (NCATS).
In the library only some 3.1% were active in any assay of this set; here they are far more common.
TR SRC2 fluor cs = Total Fluorescence Counterscreen for Inhibitors of the Interaction of Thyroid Hormone Receptor and Steroid Receptor Coregulator 2; TRb/SRC2 Texas Red total fluorescence interference; 280,000 tested, 0.29% active; Potency, µM (top dose mostly 106 µM), inactives show at the highest dose fluorescence change, negative = quenching; active means well fitted curve in either direction with a large enough effect; inconclusive means small, poorly fitted or top-dose-only effect
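Human TRb ligand-binding domain at 0.6 uM with 20 nM Texas Red SRC2 peptide in Tris buffer containing 1 uM T3 and 5% DMSO, incubated with compound 5 h at ambient temperature. Total fluorescence (555/632 nm) calculated as parallel + 2 × perpendicular.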
Tau fibril ThT = qHTS for Inhibitors of Tau Fibril Formation, Thioflavin T Binding; 270,000 tested, 2.1% active; AID 1460, 2008; recombinant tau K18 P301L, heparin-induced fibrillization, ThT fluorescence; Potency, µM (highest dose often 57.4 µM), inactives show at the top dose activity, negative = inhibition, most hits filed as inhibitors; further: nearly all actives have a fitted effect of over 55% in size
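ThT emission at 510 nm, taken 1 hr after adding 30 uM dye, quantifies aggregates formed when 20 uM heparin acts on human tau K18 P301L for 6 hr at 37 C.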
TRb SRC2 PPI = qHTS for Inhibitors of the Interaction of Thyroid Hormone Receptor and Steroid Receptor Coregulator 2; 280,000 tested, 0.065% active; TRbeta-SRC2 peptide binding, fluorescence polarization; receptor liganded with 1 µM T3; Potency, µM (doses to about 106 µM), inactives show at the top dose activity change, negative = inhibition, most hits filed as inhibitors;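 further: plate controls were bound peptide for no effect and peptide without receptor for full effect; nearly all actives have a fitted effect of over 50% in size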
Target sequence (P10828 whole entry, looked up): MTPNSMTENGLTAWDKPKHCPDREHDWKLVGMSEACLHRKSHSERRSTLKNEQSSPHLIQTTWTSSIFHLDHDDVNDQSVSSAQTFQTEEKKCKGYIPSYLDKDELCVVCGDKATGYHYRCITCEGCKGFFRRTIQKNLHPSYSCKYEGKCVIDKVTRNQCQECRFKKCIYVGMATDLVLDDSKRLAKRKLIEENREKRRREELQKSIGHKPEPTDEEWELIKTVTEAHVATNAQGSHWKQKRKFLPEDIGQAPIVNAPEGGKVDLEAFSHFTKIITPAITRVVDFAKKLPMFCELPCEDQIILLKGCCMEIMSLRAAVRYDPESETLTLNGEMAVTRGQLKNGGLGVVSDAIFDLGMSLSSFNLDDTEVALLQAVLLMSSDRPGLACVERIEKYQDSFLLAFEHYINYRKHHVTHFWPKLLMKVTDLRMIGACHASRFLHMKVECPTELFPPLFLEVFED
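Human TRb LBD (0.6 uM) plus Texas Red-labeled SRC2 peptide (20 nM), 1uM T3, 5% DMSO, 5 hr at ambient temperature. Decreased polarization (555/632 nm) flags inhibition; data normalized to free and bound peptide controls.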
Tau fibril FP = qHTS for Inhibitors of Tau Fibril Formation, Fluorescence Polarization; AID 1468, 2008; Potency, µM (top dose mostly 57.7 µM), for the others: top-dose activity, negative = inhibition, hits mostly inhibitors; K18 P301L tau heparin fibrillization, Alexa594 FP, 6 h; 280,000 tested, 0.39% active; further: nearly all actives have a fitted effect of over 55% in size
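FP of Alexa 594-tau after heparin (20 uM) induction. Substrate: human K18 P301L, 15 uM unlabeled, 0.24 uM labeled. Buffer 100 mM sodium acetate pH 7. 6 hr, 37 C.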
Tau fluor cs = Counterscreen qHTS for Inhibitors of Tau Fibril Formation, Fluorescence Polarization. tau K18 P301L (four-repeat tau fragment) Alexa594 fluorescence, heparin fibrillization. Potency, µM (series often up to 57.7 µM), without a hit: at the highest dose activity change, negative = decrease. 280,000 tested, 0.93% active; further: nearly all actives have a fitted effect of over 55% in size
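Human K18 P301L tau (15 uM unlabeled plus 0.24 uM Alexa 594-labeled, final) in 100 mM sodium acetate pH 7 was mixed with compound and 20 uM heparin and incubated 6 hr at 37 C.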
An asterisk follows results filed as active; ? = inconclusive; . = no result given; ! = a repeat was not active; [ ] = dose if it differs, or a comment. Unless noted, the call rests on the fitted dose curve; in most records, active means well fitted curve in the direction sought with a large enough effect; inconclusive means small, poorly fitted or top-dose-only effect, or another doubt; inactive means no such curve, though single readings can be large; an effect the other way counts as inactive or inconclusive. Unless noted, on the % scale 0 is the no-effect control and ±100 the full control effect; potency means the concentration at half of the fitted maximal effect.

SMILES	TR SRC2 fluor cs	Tau fibril ThT	TRb SRC2 PPI	Tau fibril FP	Tau fluor cs
O=[N+]([O-])c1ccc(-c2nc(-c3ccc(F)cc3)c(-c3ccncc3)[nH]2)cc1	?	14µM*	0%	?	20µM*[quencher]
O=C(Nc1ccc(N2CCOCC2)c(Cl)c1)c1ccc2c(c1)OCCO2	-5%	4%	2%	12%[2.34 µM]	18%[2.34 µM]
CCN=C1S/C(=C\c2ccc(N3CCOCC3)cc2C)C(=O)N1CC	-1%	-13%	-3%	14%	-27%
CC(C)Sc1ncc(Cl)c(C(=O)N(Cc2ccc(N(C)C)cc2)C2CCS(=O)(=O)C2)n1 (stereo not given)	-1%	-16%	-5%	-2%	-22%
COc1ccc2c(C)c(CC(=O)NCc3ccc(C)cc3)c(=O)oc2c1OC	9%	-9%	9%	-4%	-14%
CCN(CC)/C(Sc1ccccc1)=C(\C(Cl)=C(Cl)Cl)[N+](=O)[O-]	0%	-12%	-3%	-5%	-3%
C=CCn1c(C)cc(C(=O)COC(=O)c2ccc(N)c([N+](=O)[O-])c2)c1C	3%	?	-4%	-9%	25µM*[quencher]
CCn1c(C(=O)NCc2ccc(OC)cc2)cc2sc(Cl)cc21	0%	-12%	1%	-10%	?
COc1ccc2oc(=O)c(-c3csc(Nc4ccc(O)cc4)n3)cc2c1	-4%	2.2µM*	-6%	-15%	3.2µM*[quencher]
Nc1ccc(C(=O)N/N=C\C=C\c2ccc([N+](=O)[O-])cc2)cc1	-3%	2.8µM*	8%	-7%	-16%
COc1ccccc1NC(=O)C1CCN(S(=O)(=O)c2ccc3[nH]c4c(c3c2)CCCCC4)CC1	-3%	-4%	5%	0%	?
O=C(NCc1ccccc1F)c1cccc(NC(=O)N2CCSc3ncccc32)c1	-1%	2%	-4%	-3%	-8%
O=C1CN(CC(=O)N2CCCCC2)c2ccccc2O1	0%	28µM*	2%	?	?
CCOC(=O)c1ccccc1NC(=O)c1cc2ccc3cccnc3c2[nH]1	-1%	-10%	-10%	-12%	-8%
COc1cc(OC)c(N(C)C(=O)c2sc3nc4n(c(=O)c3c2C)CCCC4)cc1Cl	2%	?	2%	?	-19%
O=C1Nc2ccccc2/C1=C/C(=O)c1cccs1	0%	18µM*	13%	3%	-26%
Cc1cc(C)c2cc3c(N)c(C(=O)N4CCOCC4)sc3nc2c1	-3%	22µM*	4%	0%	?
CSCC[C@H](NC(=O)[C@H](CO)NC(=O)[C@H](Cc1ccc(O)cc1)NC(=O)[C@@H](N)CO)C(=O)N[C@@H](CCC(=O)O)C(=O)N[C@@H](Cc1cnc[nH]1)C(=O)N[C@@H](Cc1ccccc1)C(=O)N[C@@H](CCCNC(=N)N)C(=O)N[C@@H](Cc1c[nH]c2ccccc12)C(=O)NCC(=O)N[C@@H](CCCCN)C(=O)N1CCC[C@H]1C(=O)N[C@H](C(=O)NCC(=O)N[C@@H](CCCCN)C(=O)N[C@@H](CCCCN)C(=O)N[C@@H](CCCNC(=N)N)C(=O)N[C@@H](CCCNC(=N)N)C(=O)N1CCC[C@H]1C(=O)N[C@H](C(=O)N[C@@H](CCCCN)C(=O)N[C@H](C(=O)N[C@@H](Cc1ccc(O)cc1)C(=O)N1CCC[C@H]1C(=O)O)C(C)C)C(C)C)C(C)C	.	.	-3%	.	.
CCN(CC)c1ccc(/C=C(\C#N)c2nc(-c3cccs3)c(NC(C)=O)s2)cc1	?	?	?	?	6.3µM*[quencher]
O=C(CC1Nc2cccc3cccc(c23)NC1=O)Nc1ccc(F)cc1 (stereo not given)	-1%	?	0%	7%	8.9µM*![quencher]
OC[C@@H]1[C@@H](c2ccccc2)C(c2ccccc2)=NN1c1ccccc1	-4%	?	4%	?	13µM*[quencher]
Cc1ccc2nc(C)c(C(=O)N/N=C/c3ccccc3[N+](=O)[O-])cc2c1	-1%	-9%	-7%	-3%	-7%
Cc1cccc(Cc2c(C)nc3nc(SCC(=O)NCc4ccc(F)cc4)nn3c2C)c1	-2%	-14%	3%	-10%	-16%
CC(C)(C)[C@H](O)[C@H](Cc1ccc(Cl)cc1)n1cncn1	0%[201 µM]	.	-2%[201 µM]	.	.
OC[C@@H]1[C@@H](c2ccc(Cl)cc2)C(c2ccc(F)cc2)=NN1c1ccccc1	-5%	-23%[81.4 µM]	-1%	14%[81.3 µM]	25µM*[quencher]
CCOc1ccc2[nH]c3c(N4CCc5ccccc5C4)ncnc3c2c1	-5%	?	0%	?	14µM*[quencher]
